Screening results from PubChem BioAssay.
HT1080 IDH1KD tx – toxicity to HT-1080 IDH1 knockdown cells (counter line) | Potency, µM (doses to about 46.1 µM), for the others: top-dose activity, negative = toxicity, actives largely listed as cytotoxic | 2% of 360,000 active | HT-1080 IDH1 knockdown viability, ATP luminescence, 48 h;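 also: potency is read from the fitted curve at half-maximal effect; 0% = DMSO wells and -100% = cell-free medium wells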
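IDH1KD HT-1080 cells, 750/well, RPMI + 5% FBS; compound pinned after 2 h settling; 48 h, 37 °C; CellTiter-Glo luminescence; % activity normalised to DMSO and no-cell wells; curves fitted, classed by r2 and efficacy.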
TDP1 cell noCPT – qHTS for Inhibitors of human tyrosyl-DNA phosphodiesterase 1 (TDP1): qHTS in cells in absence of CPT; DT40 Tdp1-/- hTDP1 cells, no CPT, ATP luminescence, 48 h; Potency, µM (titrated, usually from 46.2 µM), inactives show top-dose activity change, negative = growth inhibition, most hits filed as inhibitors; 15% of 420,000 active; AID 686978, 2013; also: potency is read from the fitted curve at half-maximal effect; nearly all actives have a fitted effect of over 55% in size
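Readout: luminescence from CellTiter-Glo after 30 min in the dark at RT. Cells: DT40 Tdp1-/- with stable hTDP1, 400/well. Exposure: compounds alone, ≥48 hr, 37 °C.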
HT1080NT lethal – kills 2HG-producing HT-1080-NT fibrosarcoma cells; HT-1080-NT fibrosarcoma viability, CellTiter-Glo ATP luminescence, 48 h; 1.6% of 360,000 active; AID 686970; Potency, µM (highest dose often 46.1 µM), for inactives: at the top dose activity, negative = less viability, usual class: cytotoxic;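 also: NT is the 2HG producing partner of a matched IDH1 knockdown line; potency is read from the fitted curve at half-maximal effect; 0% = DMSO-treated cells and -100% = media-only wells without cells; nearly all actives have a fitted effect of over 55% in size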
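Viability of the 2HG-overproducing fibrosarcoma line after 48 hours of compound exposure at 37 degrees C was determined by luminescence with CellTiter-Glo, and concentration-effect curves were then fitted and categorized.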
IL-1B inflam inh – blocks inflammasome-driven IL-1 beta release. activity change, % at 57.5 µM. 4.7% of 360,000 active. THP-1 LPS/ATP IL-1B secretion, AlphaLISA, 16 h; hits give low values; in the data active = activity change below about -50%; inconclusive = mostly about -30% to -49%
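THP-1 cells pretreated 1 hr with compounds (up to 57.5 uM final), then stimulated with LPS (250 ng/mL final) plus ATP (1.25 mM final); secreted IL-1B measured by AlphaLISA after 16 hr, decreased signal indicating inhibition.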
DT40 TDP1 CPT – DT40-hTDP1 cell growth loss with CPT. 12% of 420,000 active. chicken DT40 Tdp1-/-;hTDP1 cells + 20 nM CPT, ATP luminescence, 48 h. Potency, µM (highest dose often 46.2 µM), inactives show top-dose activity change, negative = growth inhibition, usual class: inhibitors; also: potency is read from the fitted curve at half-maximal effect; nearly all actives have a fitted effect of over 55% in size
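Cell growth measured by CellTiter-Glo luminescence after a minimum 48 h, 37 C compound exposure with 20 nM CPT in Tdp1-knockout DT40 cells stably expressing hTDP1, seeded 400/well; qHTS titration format.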
An asterisk follows results filed as active; ? = inconclusive; · = no result given; ! = not active in a repeat; [ ] = remark or other dose. This is a sample that favours compounds with a hit; in the whole collection about 19% have one here. Unless noted, calls follow the shape of the dose curve; as a rule, active = well fitted curve in the direction sought with a large enough effect; inconclusive = small, poorly fitted or top-dose-only effect, or another doubt; inactive = no such curve, though single readings can be large; an effect the other way counts as inactive or inconclusive. Unless noted, % is scaled to controls: 0 for no effect and ±100 for the full control effect.

SMILES	HT1080 IDH1KD tx	TDP1 cell noCPT	HT1080NT lethal	IL-1B inflam inh	DT40 TDP1 CPT
CC(C)(C)OC(=O)C[C@H]1C/C=C\C[C@@H](CC(=O)N(CCO)Cc2ccccc2)C(=O)NC[C@H](c2ccccc2)OC1=O	2.8%	14.6µM*	11.3%	-0.5	20.6µM*
COCCn1c(=O)c(-c2ccc(Cl)cc2)nc2cnc(Oc3ccc(OC)cc3)nc21	·	-4.2%	·	·	?
CC(CCc1ccccc1)NC(=O)CSc1n[nH]c(-c2ccccc2)n1 (stereo not drawn)	·	20.6µM*	·	·	14.6µM*
CC(=O)Nc1nonc1-c1nc2ccccc2n1Cc1ccccc1Br	·	14.6µM*	·	·	16.4µM*
Nc1c(C(=O)c2ccc(Cl)cc2)sc2nc3c(cc12)CCC3	-19.3%	-28.8%	-18.4%	-5.3	-13.1%
CC1CN(S(=O)(=O)c2cccc(C(F)(F)F)c2)CC(C)O1 (stereo not drawn)	3.0%	10.1%	0.3%	11.6	2.5%
COc1cccc(/C=N/NC(=O)CNC(=O)c2ccco2)c1O	-19.5%	8.2µM*	-12.8%	77.2	6.51µM*
O=C(CNC(=O)c1ccncc1)N/N=C/c1ccc(O)cc1O	-6.9%	18.4µM*	-16.7%	5.6	?
CCOc1ccccc1NC(=O)CSc1nc2c(oc3ccccc32)c(=O)n1Cc1ccco1	·	20.6µM*	·	·	16.4µM*
Cc1ccc(C(=O)NCCC2=CCCCC2)cc1S(=O)(=O)N1CCCCC1	-14.9%	?	?	-57.8*	?
COc1ccc(OC)c(-n2c(SCC(=O)Nc3cccc(S(N)(=O)=O)c3)nc3ccccc3c2=O)c1	-0.2%	-27.3%	-17.1%	?	?
NC(=O)C(CCc1nc2ccccc2[nH]1)NS(=O)(=O)c1ccccc1 (stereo not drawn)	1.0%	?	-1.2%	-17.6	-11.3%
CCN(CC)S(=O)(=O)c1ccc(C(=O)NCCSc2c(-c3ccc(F)cc3)[nH]c3ccccc23)cc1	·	6.51µM*	·	·	8.2µM*
CCn1c(-c2cccc(OC)c2)nc2cc(NC(C)=O)cc(C(=O)N3CCCC(C(C)=O)C3)c21 (stereo not drawn)	·	-7.4%	·	·	16.0%
COc1ccc(-c2nc3c(C#N)c[nH]n3c2NC2CCCC2)c(OC)c1	·	?	·	·	11.6µM*
CCc1ccc(N=C2NC(=O)CC(C(=O)Nc3ccc(OC)cc3)S2)cc1 (stereo not drawn)	·	-16.8%	·	·	-28.2%
Cc1nc2ncccn2c1-c1csc(Nc2cccc(C(=O)O)c2)n1	-10.1%	-7.1%	1.7%	18.6	-1.7%
Cc1cc(C)nc(SCC(=O)Nc2cccc(S(=O)(=O)N(C)C)c2)n1	-9.9%	?	-13.0%	117.8	-1.6%
COc1ccc(C(=O)N2c3ccccc3C=CC2C#N)cc1 (stereo not drawn)	-20.3%	?	-28.5%	33.4	-22.9%
CS(=O)(=O)N(CC(=O)N1CCc2ccccc2C1)c1ccc2c(c1)OCO2	1.5%	4.0%	-1.9%	-10.9	-22.3%
O=C(NCc1ccccc1)N1CCNCC1	12.6%	-7.2%	1.9%	3.3	-7.2%
S=C(NCc1ccco1)N1CCN(C/C=C/c2ccccc2)CC1	-7.3%	?	-2.3%	5.9	-26.8%
Cc1ccc(-c2noc(CCCC(=O)NCc3ccco3)n2)cc1	·	18.4µM*	·	·	?
CCCCN(C)C(=O)C1CCC(CNS(=O)(=O)c2ccc3c(c2)CC(C)N3C(=O)C2CC2)CC1 (stereo not drawn)	?	23.1µM*	?	-12.3	10.3µM*
CCOC(=O)CSc1ncnc2c(C(=O)OCC)c3n(c12)CCC3	16.0%	-1.9%	2.0%	-4.2	-0.7%
SMILES	HT1080 IDH1KD tx	TDP1 cell noCPT	HT1080NT lethal	IL-1B inflam inh	DT40 TDP1 CPT
CCN(C(=O)c1cn(-c2ccc(OC)cc2)c(=O)c2ccccc12)c1cccc(Cl)c1	·	16.4µM*	·	·	16.4µM*
COc1cc(/C=N/NC(=O)CNC(=O)c2ccncc2)ccc1O	14.4%	16.0%	5.3%	10.8	7.5%
COc1ccc(Cl)cc1C(=O)Nc1ccc2nc3n(c(=O)c2c1)CCCC3	0.8%	18.4µM*	-11.8%	-16.2	14.6µM*
Cc1ccsc1CN(C)CC(=O)Nc1ccccc1C(=O)NC1CC1	7.2%	0.1%	-0.8%	14.1	12.1%
CCN(CC(=O)Nc1ccc(OC)cc1)CC(=O)Nc1ccc(Br)cc1F	-16.3%	-22.3%	-0.7%	9.0	?
COc1ccccc1NC(=O)c1ccc(C(=O)Nc2ccccc2OC)nc1	8.3%	?	8.4%	23.5	4.61µM*
Cc1cc(C)cc(C(=O)NCCn2cc(C(=O)N3CCSCC3)nn2)c1	·	-10.0%	·	·	10.7%[9.04 µM]
Cn1c(C(=O)NCc2ccccc2Cl)cc2sc(Cl)cc21	·	?	·	·	-2.3%
Cc1cc(Cl)ccc1OCC(=O)N/N=C/c1ccc(OC2OC(CO)C(O)C(O)C2O)cc1 (stereo not drawn)	-15.5%	-8.1%	-13.7%	-12.9	0.8%
Cc1ccc(S(=O)(=O)N2CCOCC2)cc1NC(=O)COC(=O)c1ccco1	0.7%	0.4%	-0.2%	12.0	-9.4%
CCOC(=O)c1cnc(-n2nc(C)cc2C)nc1N1CC(C)OC(C)C1 (stereo not drawn)	3.0%	20.6µM*	6.6%	-10.0	?
COc1ccccc1CNC(=O)c1ccc(-c2ccccc2C(F)(F)F)o1	-16.7%	20.6µM*	-21.3%	-14.5	20.6µM*
CCOC(=O)N1CCN(C(=O)CN2C(=O)/C(=C\c3cccc(OC)c3)SC2=S)CC1	·	8.91µM*	·	·	7.94µM*
Cn1nc(C(C)(C)C)cc1NC(=O)C1(C)CCN1C(=O)Cc1ccc(-c2ccccc2)cc1 (stereo not drawn)	?	18.4µM*	?	-12.5	14.6µM*
COc1ncnc(-c2ccccc2)c1-c1ccccc1	-3.2%	14.6µM*	0.6%	9.6	?
NC(c1csc(NC(=O)Nc2cccc(Cl)c2)n1)c1ccccc1Cl (stereo not drawn)	?	?	?	-106.6*	?
COc1ccc(S(=O)(=O)N(C)[C@H]2C[C@H]3c4cc(N5CCN(C)CC5)ccc4CCN3C(=O)[C@H]2[C@H](C)O)cc1	-0.6%	-3.1%	0.4%	-2.6	-24.9%
COC(=O)C1=C(CSc2nncn2C)NC(=O)NC1c1ccc(F)cc1 (stereo not drawn)	-5.6%	-0.2%	8.5%	-8.4	6.0%
O=C(CSc1nc(-c2ccco2)cc(C(F)(F)F)n1)NCCN1CCOCC1	9.3%	?	3.8%	8.5	-19.6%
CN1CCN(C(=O)c2ccc(NS(=O)(=O)c3cccc([N+](=O)[O-])c3)cc2)CC1	13.5%	-20.8%	15.8%	20.1	-2.3%
CC(=O)Nc1ccc(NC(=O)CN2CCN(c3ccccn3)CC2)cc1	16.4%	0.8%	-1.4%	19.3	3.8%
CCN1C(=O)C2C(c3ccc(O)c(OC)c3)NC(C)(C(=O)OC)C2C1=O (stereo not drawn)	6.7%	-15.3%	12.0%	33.4	1.8%
